Assay results taken from PubChem BioAssay (NCATS).
Records with an inconclusive call do not appear. Values without a mark were called inactive. Calls of active or inactive are those of the source. The call rests on the fitted dose curve.

Assay: A High-Content qHTS Against Drug Library for the Identification of Small Molecules that Inhibit DYT1 Early Onset Primary Dystonia-Associated Cell Pathology (AID 1645839)
Conditions: HEK293 Flp-In EGFP-delE TorsinA, punctate imaging, 48 h; series mostly up to 46.1 µM; % pathology change, negative = correction: at the top concentration
Text: Nicole Calakos M.D., Ph.D.
Duke University School of Medicine, Durham, NC
In DYT1 dystonia due to delGAG in the TOR1A gene, there is a robust and widely replicated finding of TorsinA protein mislocalization caused when the mutant protein is in excess of the wildtype protein (1-7). Stable HEK293 cell lines were created that replicate this phenomenon. Inducible expression of an EGFP-hu delE TorsinA encoding cDNA causes pronounced punctate cellular distribution. […] This phenotypic difference in EGFP-huTorsinA fusion protein distribution serves as an indicator of cell pathology. […] RNAi screen results with the assay were validated in DYT1 patient cell phenotypes, intersected with a known dystonia gene, and led to discovery of new human genetic dystonia associations.
The bioassay described herein is a high-content image screen with two readouts. The "%pathology" readout is the primary qHTS data channel, while the "cellcount" is the counterscreen qHTS channel. Desired active compounds are those that show inhibition in %pathology channel but no activity or minimal toxicity in cellcount readout.
1. Kustedjo, K., Bracey, M.H., and Cravatt, B.F. (2000). […] J. Biol. Chem. 275, 27933 - 27939.
2. Bragg, D.C., Kaufman, C.A., Kock, N., and Breakefield, X.O. (2004). Inhibition of N-linked glycosylation prevents inclusion formation by the dystonia-related mutant form of torsinA. Mol. Cell. Neurosci. 27, 417 - 426.
3. Gonzalez-Alegre, P., and Paulson, H.L. (2004). Aberrant Cellular Behavior of Mutant TorsinA Implicates Nuclear Envelope Dysfunction in DYT1 Dystonia. J. Neurosci. 24, 2593 - 2601.
4. Goodchild, R.E., and Dauer, W.T. (2004). Mislocalization to the nuclear envelope: an effect of the dystonia-causing torsinA mutation. Proc. Natl. Acad. Sci. U. S. A. 101, 847 - 852.
5. Kock, N., Allchorne, A.J., Sena-Esteves, M., Woolf, C.J., and Breakefield, X.O. (2006). RNAi blocks DYT1 mutant torsinA inclusions in neurons. Neurosci. Lett. 395, 201 - 205.
6. Hewett, J.W., Nery, F.C., Niland, B., Ge, P., Tan, P., Hadwiger, P., Tannous, B.A., Sah, D.W.Y., and Breakefield, X.O. (2008). siRNA knock-down of mutant torsinA restores processing through secretory pathway in DYT1 dystonia cells. Hum. Mol. Genet. 17, 1436 - 1445.
7. Calakos, N., Patel, V.D., Gottron, M., Wang, G., Tran-Viet, K.N., Brewington, D., Beyer, J.L., Steffens, D.C., Krishnan, R.R., and Zuchner, S. (2010). Functional evidence implicating a novel TOR1A mutation in idiopathic, late-onset focal dystonia. J. Med. Genet. 47, 646 - 650.
8. Rittiner* JE, Caffall* ZF, Hernandez-Martinez R, Sanderson SM, Pearson JL, Tsukayama KK, Liu AY, Xiao C, Tracy S, Shipman MK, Hickey P, Johnson J, Scott B, Stacy M, Saunders-Pullman R, Bressman S, Simonyan K, Sharma N, Ozelius LJ, Cirulli ET, Calakos N. Functional Genomic Analyses of Mendelian and Sporadic Disease Identify Impaired eIF2alpha Signaling as a Generalizable Mechanism for Dystonia. Neuron. 2016 Dec 21;92(6):1238-1251. doi: 10.1016/j.neuron.2016.11.012. Epub 2016 Dec 8. PMID: 27939583; PMCID: PMC5320521.
High-content, High-throughput Drug Screening Assay
The TorsinA mislocalization assay was modified from the previously published assay to accommodate compound testing in 1536 well format.1 Briefly, Flp-In T-REx 293 cells from Invitrogen in which a single copy of a cDNA is recombined into a specific genomic locus was used to create tetracycline-inducible expression of cDNA encoding either EGFP-hTOR1A (WT) or EGFP-delE hTOR1A (DYT1). WT and DYT1 cells were diluted to a concentration of 2 x 10^5 cells/mL in reduced serum media (DMEM High Glucose containing 1% tetracycline-tested FBS, 2 mM L-Glutamine, and 1% Penicillin/Streptomycin). 4 µl of WT cells and 4 µl of DTY1 cells were added to column 1 and columns 2-48, respectively, of a poly-D-lysine-coated, low base, black, clear bottom 1536 well plate (Corning, Corning, NY) using the BioRAPTR FRD Microfluidic Workstation (Beckman Coulter, Indianapolis, IN). The final cell number was 800 cells/well. […]

Compound | % pathology change, negative = correction | Potency
CNC(=O)Oc1ccc2c(c1)[C@]1(C)CCN(C)[C@@H]1N2C | 0.349% | –
CCOC(=O)c1ccc(O)cc1 | 22.3% | –
O=C(O)CC(O)C(=O)O (stereo not given) | 13.4% | –
NC(=O)NC(=O)Cc1ccccc1 | 1.87% | –
O=C1N=C(O)CN1/N=C/c1ccc(-c2ccc([N+](=O)[O-])cc2)o1 | -1.51% | –
CC(=O)Oc1ccc(C2(c3ccc(OC(C)=O)cc3)C(=O)Nc3ccccc32)cc1 | -19.9% | –
CCCCN(CCCC)CCCOC(=O)c1ccc(N)cc1 | -0.992% | –
NC(=O)c1ncn([C@@H]2O[C@H](CO)[C@@H](O)[C@H]2O)n1 | 5.2% | –
O=C(O)[C@H](O)c1ccccc1 | 7.64% | –
CC(=O)NC(Cc1ccccc1)C(=O)O (stereo not given) | -2.99% | –
CC1=C(CC(=O)O)c2cc(F)ccc2/C1=C\c1ccc(S(C)=O)cc1 (stereo not given) | 9.58% | –
O=C(O)c1ccccc1O | 1.3% | –
CC(O)CN(CCN(CC(C)O)CC(C)O)CC(C)O (stereo not given) | 2.98% | –
Nc1nc2c(ncn2CCC(CO)CO)c(=O)[nH]1 | 18.9% | –
CN(C)CCN(Cc1ccccc1)c1ccccn1 | 4.13% | –
CC[N+](CC)(CC)CCOc1ccc(/C=C/c2ccccc2)cc1 | -23.5% | –
CCN(CC)CCOC(=O)C1(C2CCCCC2)CCCCC1 | 8.79% | –
COc1cc2[nH]c(=O)[nH]c(=O)c2cc1OC | 13.4% | –
Cc1ccc(C(C)C)cc2c(C)ccc1-2 | -1.87% | –
CCN(CC)CCNC(=O)c1cc(Cl)c(N)cc1OC | 0% | –

Compound | % pathology change, negative = correction | Potency
CC1(C)CO[C@@H](CC(=O)O)CN1 | 15.2% | –
CCCCCCCCCCCCOS(=O)(=O)O | -10.4% | –
NC(=O)N/N=C/c1ccc([N+](=O)[O-])o1 | – | inactive
Cn1c(=O)c2c(ncn2CC2OCCO2)n(C)c1=O | -17.6% | –
O=C(O)c1ccccc1-c1ccc(C(F)(F)F)cc1 | 1.49% | –
CC(C)c1c(C(=O)Nc2ccccc2)c(-c2ccccc2)c(-c2ccc(F)cc2)n1CC[C@@H](O)C[C@@H](O)CC(=O)O | 13.1% | –
CC1CC(OC(=O)C(O)c2ccccc2)CC(C)(C)N1C (stereo not given) | -12.5% | –
O=C1NC(=O)[C@@]2(CCOc3ccc(F)cc32)N1 | 11.1% | –
CCCCOC(=O)c1ccc(O)cc1 | -35.9% | –
CCOC(=O)[C@H](CCc1ccccc1)N[C@@H](C)C(=O)N1C(=O)N(C)C[C@H]1C(=O)O | 2.88% | –
O=C1O[C@H]([C@@H](O)CO)C(O)=C1O | 2.37% | –
O=c1cc[nH]c(=S)[nH]1 | 14% | –
CC(O)COc1ccccc1 (stereo not given) | 15.1% | –
CC(C)(O)c1ccccc1CC[C@@H](SCC1(CC(=O)O)CC1)c1cccc(/C=C/c2ccc3ccc(Cl)cc3n2)c1 | 0.57% | –
[Cl][In]([Cl])[Cl] | -24.3% [at 91.7 µM] | –
C[C@@H]1C[C@H]2[C@@H]3C[C@H](F)C4=CC(=O)C=C[C@]4(C)[C@@]3(F)[C@@H](O)C[C@]2(C)[C@@]1(O)C(=O)CO | -24.3% | –
Cc1cccc(C)c1NC(=O)CN(CC(=O)O)CC(=O)O | 5.84% | –
OCC(CO)N[C@H]1C[C@](O)(CO)[C@@H](O)[C@H](O)[C@H]1O | 6.09% | –
CN(C)CCOC(C)(c1ccccc1)c1ccccn1 (stereo not given) | 9.92% | –
Cc1ncc([N+](=O)[O-])n1CC(O)CCl (stereo not given) | -6.09% | –
